From PubChem BioAssay (NCI)
This is part of a sample that, as a whole, favours compounds with a hit. Of some 83,000 tested, about 20% had one in any assay.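 In brief: 96-well plates, 48 h treatment, single concentration, percent growth endpoint.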 Values without a mark were called inactive. Calls of active or inactive are those of the source. The calls were made as follows: active = growth percent below 10; inactive = the rest.

Experiments:
Experiment in all cases: NCI-60 one-dose screen, 48 h (100 = growth as untreated, 0 = no growth, -100 = all killed)
Details in all cases: 10 µM unless noted
NCI-H23 lung = test system: NCI-H23 lung
NCI-H226 lung = test system: NCI-H226 lung
NCI-H322M lung = test system: NCI-H322M lung
HOP-62 NSCLC = test system: HOP-62 NSCLC
NCI-H460 lung = test system: NCI-H460 lung
HOP-92 NSCLC = test system: HOP-92 NSCLC
NCI-H522 lung = test system: NCI-H522 lung
A549/ATCC NSCLC = test system: A549/ATCC NSCLC
786-0 renal = test system: 786-0 renal
COLO 205 colon = test system: COLO 205 colon
DU-145 prostate = test system: DU-145 prostate
K-562 leukemia = test system: K-562 leukemia
MALME-3M melanoma = test system: MALME-3M melanoma
MDA-MB-231 breast = test system: MDA-MB-231 breast
RXF 393 renal = test system: RXF 393 renal
SF-268 CNS = test system: SF-268 CNS
SF-295 CNS = test system: SF-295 CNS
SF-539 CNS = test system: SF-539 CNS
UACC-257 melanoma = test system: UACC-257 melanoma
M14 melanoma = test system: M14 melanoma

Row | Compound | growth (NCI-H23 lung) | growth (NCI-H226 lung) | growth (NCI-H322M lung) | growth (HOP-62 NSCLC) | growth (NCI-H460 lung) | growth (HOP-92 NSCLC) | growth (NCI-H522 lung) | growth (A549/ATCC NSCLC) | growth (786-0 renal) | growth (COLO 205 colon) | growth (DU-145 prostate) | growth (K-562 leukemia) | growth (MALME-3M melanoma) | growth (MDA-MB-231 breast) | growth (RXF 393 renal) | growth (SF-268 CNS) | growth (SF-295 CNS) | growth (SF-539 CNS) | growth (UACC-257 melanoma) | growth (M14 melanoma)
1 | N=C(N)c1ccc(-c2ccc(-c3ccccc3)s2)nc1 | 94.1% | 92.8% | 80.4% | 88.8% | 23.1% | 70.2% | 83.9% | 83.8% | 91.3% | -6.33% (active) | 92.1% | 14.5% | 101% | 86.1% | 87.2% | 93.8% | 88% | 88.2% | 96% | 88.7%
2 | COC(=O)c1cc(-c2ccc(OC)c(OC)c2)[nH]c1N/N=C/c1c(Cl)cccc1Cl | 40.7% | 62.4% | 55.1% | -7.06% (active) | 14.6% | 52.7% | 13.7% | 43% | 8.47% (active) | 28% | 21.2% | 19.9% | 46.8% | 41.1% | -10.4% (active) | 43.6% | -0.264% (active) | -15.2% (active) | 49.3% | 0.331% (active)
3 | C=CCn1c(SCC(=O)Nc2ccc(C(=O)/C=C/c3ccc(Cl)cc3)cc2)nnc1-c1ccccc1 | 95% | 94.7% | 96.7% | 97% | 106% | 93.2% | 82.2% | 93.2% | 81.8% | 105% | 93.7% | 76.3% | 98.7% | 101% | 118% | 84.7% | 94.9% | 96.6% | 111% | 94.4%
4 | COc1ccc(C2=C/C(=C\c3ccccc3O)C(=O)N2Cc2ccccc2)cc1 | 85.9% | 94.9% | 77.8% | 89.7% | 90% | 64.6% | 51.3% | 74% | 90% | 102% | 96.2% | 51.1% | 63.4% | 93.7% | 76.2% | 86.5% | 94% | 101% | 71.7% | 50.5%
5 | C#Cc1cccc(Nc2ncnc3ccc(-c4cnc(Cl)c(NS(C)(=O)=O)c4)cc23)c1 | -5.52% (active) | 2.26% (active) | -42.3% (active) | 3.57% (active) | 6.42% (active) | -17.1% (active) | -22.8% (active) | -28.5% (active) | -14.6% (active) | -69.2% (active) | 2.5% (active) | 11.2% | -35.5% (active) | -6.68% (active) | -54.9% (active) | -30.1% (active) | -31.9% (active) | -38.4% (active) | -9.67% (active) | -26.7% (active)
6 | C=C(C)[C@@H]1CC[C@]2(C(=O)NC(C)=O)CC[C@]3(C)[C@H](CC[C@@H]4[C@@]5(C)CCCNC(C)(C)[C@@H]5CC[C@]43C)[C@@H]12 | 59.7% | 83.6% | 63.3% | 56.4% | -84.2% (active) | 56.4% | -46.7% (active) | 26.8% | 59.4% | -59% (active) | 24.8% | 3% (active) | -83.3% (active) | 23.7% | 25.2% | 60.5% | 77.6% | -79.6% (active) | -64.5% (active) | -65.3% (active)
7 | CN1CCN(Cc2ccc(NC(=O)c3cc(C#Cc4cnc(N)c5ncccc45)n(C)n3)cc2C(F)(F)F)CC1 | 97.8% | 115% | 127% | 100% | 9.09% (active) | 103% | 99.7% | 47.5% | 9.92% (active) | 115% | 83.9% | 1.62% (active) | 79.9% | 102% | 69.3% | 102% | 102% | 70.5% | 102% | 113%
8 | CCN1C(=O)N(CC)C2C1NN=c1s/c(=C\c3ccc(F)cc3)c(=O)n12 (stereo not given) | 39.3% | 63.4% | 44.2% | 39.3% | 5.08% (active) | 43.6% | -5.22% (active) | 15.5% | 35% | 5.08% (active) | -11.2% (active) | 8.05% (active) | 49.9% | 24.1% | 5.29% (active) | 53.3% | 13.6% | -14.9% (active) | 56% | 12.6%
